# Reference: the supplement of paper PMC11417369
# ± gives the standard deviation of the averaged measurements. Over roughly 25,000 sequences, “ln(normalized median fluorescence intensity)” has its median near 10; the highest 2% begin near 12. The entries come from a sample that favours the highest values as a whole.
# Tested on: PfAP2-G AP2 domain (GST-tagged)
# Experiment: gcPBM binding intensity (ln(normalized median fluorescence intensity)); higher = stronger DNA binding
# Method in brief: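 Each value is the highest Masliner-normalised natural-log median intensity across replicate spots of either orientation of a probe. The probes were primer-extended double-stranded 36-bp intergenic genomic sequences on an Agilent 4 × 180k array, alongside negative controls, exposed for 1 h to GST-tagged P. falciparum DNA-binding domains expressed in E. coli. Bound protein was picked up with Alexa488 anti-GST antibody and scanned at 488 nm.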
row,Sequence,gcPBM binding intensity (ln)
1,CACAAATATACAAATACACACAAATATACACATATA [CACACA_site7176],10.2 ± 0.085
2,TACAAAATAACTAGCACACATATGTATAAACATATA [CACACA_site5948],10.1 ± 0.17
3,CAAACAAACGGACACACACACACACCCAAAAATGAT [CACACA_site5363],11.2 ± 0.69
4,ATTTTTTTTGCTAAGTGTACACAAATGTTTATTAAT [XGTACX_site7440],11.7 ± 0.81
5,ACATATATTTCAAAGTGTACGCACAATTTTTTTTAC [XGTACX_site6166],11.7 ± 1
6,ATTTAAATACAAAATTGTACTTTTCTATATTTAACA [XGTACX_site6146],11.3 ± 0.64
7,ATAAAGAAAAGGAACACACAAATATGTAAATATGTA [CACACA_site6356],10.06 ± 0.085
8,GAAAAAAAAAAAAGGGGTACATTTATTTTATCAATA [XGTACX_site8331],11.5 ± 1
9,GTAGGTGTTTTTGGTTGTACATATAAATATATATAC [XGTACX_site3380],11.3 ± 0.8
10,TATATATAAGCGTGTACACATTCTGAGTGTTGTATA [CACACA_site4502],11.7 ± 1.1
11,AAAAAAAAATTGTGTACACATAATTATATCATATGT [CACACA_site4500],11.7 ± 0.89
12,TATATATATATTATATGTACACAAGGAAATATGCAT [XGTACX_site5637],11.5 ± 0.75
13,GTATATGAATGTTCATGTACATAATAAAATATATAA [XGTACX_site250],11 ± 0.56
14,ATAAATACTTTTTGGTGTACACTTTTAAATGAAAAA [XGTACX_site3042],11.8 ± 1
15,AAAATAATAAAAAACTGTACGAATTAAAAATTAACA [XGTACX_site8454],11.1 ± 0.8
16,ATATTTATATATATATGTACATATGTGTGTTTTTAT [XGTACX_site3956],10.9 ± 0.51
17,GATTATTATTATAAGGGTACAAATATTTAATAAAAA [XGTACX_site7144],11 ± 0.57
18,AAGGCATACAATACCTGTACGCAACCTTAAAAAGAA [XGTACX_site6070],11.5 ± 0.91
19,TAAATTTAAAATGACACACACTAAAATTATTTAAGT [CACACA_site4816],10.05 ± 0.021
20,AAAAATAGTATAAGTAGTACAACTGAAAAGTTATGT [XGTACX_site7488],11.6 ± 0.86
21,AATAATTGTTATAGTTGTACAATACATATATTACAA [XGTACX_site30],11.3 ± 0.63
22,AATTTTTTTTTTAGACGTACAAGAAAAAACAAAAAA [XGTACX_site4990],11.7 ± 0.75
23,TTCTTTTTTATTTATACATGCAATAAAAAATTGATT [TGCATGCA_site730],9.925 ± 0.064

row,Sequence,gcPBM binding intensity (ln)
1,AAAATTAAAATACGTACACACCTTATCTTTTTGGCT [CACACA_site4311],11.7 ± 1.1
2,TATATAAATATATATGTACACACATATACATGTTGA [CACACA_site9022],11.3 ± 0.92
3,TATATATATATATATTGTACATATATTATTATATAT [XGTACX_site7447],10.9 ± 0.53
4,ATTTTTATTTTTTTTGTGCACATTTTCATTTTCTAT [GTGCAC_site9580],10.54 ± 0.085
5,TATGCTATTATATATGTACACACCAATTTATTTATA [CACACA_site3918],11.3 ± 0.74
6,GTGTAATATGAAATGTGTACACACGCACACACAAAA [XGTACX_site6180],11.7 ± 1.1
7,CATATAAAAATGTGCACACACACACCCATATATATT [CACACA_site1526],10.4 ± 0.41
8,AAACAAAATGGTAACACACACATATATAAATATGTA [CACACA_site6994],10.2 ± 0.35
9,GTATTCATGCTAAAGGTGCAATAATTTTTATAATAA [GTGCAC_site9603],10.2 ± 0.21
10,TTAGCTACACGCTAATGTACACAAATACAAAGAAAA [XGTACX_site3993],11.4 ± 0.71
11,AATTATTCTATATATTGTACATGTTTGTTTTTTTTT [XGTACX_site3130],10.9 ± 0.42
12,ATATATAATTTTTGCTGTACACAAAATATTAATTTA [XGTACX_site2057],11.5 ± 0.86
13,GTATGTATATATGTATGTACTTATGTATCATTATTA [XGTACX_site2438],11.2 ± 0.83
14,TTTGTGTGTACGCGTGTGCACATTTTTTTTTTTTTT,11.7 ± 0.92
15,TTAAAATTATAATACGTACACACCTTATCTTTTTGG [CACACA_site278],11.5 ± 0.86
16,AATAAATATAGGTACACACACAAATATGTACATATC [CACACA_site6976],11.7 ± 0.92
17,TTATTCATTTCGAAAAGTACAAATTCTGTTTATTAT [XGTACX_site6892],11.1 ± 0.71
18,AAAAAATGCGACATGTGTACACATATATATATATAT [XGTACX_site1679],11.8 ± 0.99
19,TTTTATTTTTTAGTAGTACACACTTTTTGTACCTTT [CACACA_site599],11.8 ± 1
20,GACATTAAAATGAAATATACATATATATGTATATAT [TGCATGCA_negctrl_site601],9.635 ± 0.049
21,AAAATTTTTCTTAAAGCATGCACAATTAAGAAGACG [TGCATGCA_site883],10.2 ± 0.13
22,ATTTTAGATGAAAAAGCACACAACATATATATATAT [CACACA_site2295],10.2 ± 0.43
